# Screens as filed in PubChem.
# An excerpt weighted towards active compounds, which were near 18% of everything screened.
# CtBP-E1A inh: inhibitors of CtBP/E1A interaction | AlphaScreen GST-E1A/His-CtBP binding, 1536-well; stronger effect = lower value | activity change, % (test concentration not listed) | 340,000 compounds, 0.49% hits; in the data active = activity change below about -65%; inconclusive = mostly about -30% to -63%
#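 Protein mix (5X: 125 nM each GST-E1A, His-CtBP) was incubated with pinned compound 2 h at 37 deg C in dark, in 50 mM Tris pH 8.0 buffer with 300 mM NaCl. Glutathione donor and nickel acceptor beads followed; AlphaScreen signal read after 1 h.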
# TDP1 block: inhibitors of human tyrosyl-DNA phosphodiesterase TDP1. Q9NUW8. recombinant TDP1, AlphaScreen DNA substrate cleavage. Potency, µM (series often up to 130 µM), for inactives: at the top dose activity change, negative = inhibition, actives largely listed as inhibitors. 350,000 compounds, 0.28% hits; note: potency is the fitted concentration of half-maximal effect; nearly all actives have a fitted effect of over 40% in size
#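 Here, a 5' biotin and 3' phosphotyrosine-FITC DNA oligonucleotide reports Tdp1 activity: intact substrate bridges AlphaScreen beads, while cleavage leaves a 3' phosphate and drops signal. All incubations at room temperature.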
# Six1-Eya2 blk: inhibitors of human Six1/Eya2 interaction; Q15475+O00167; 360,000 compounds, 0.56% hits; AlphaScreen GST-Six1/His-Eya2 binding, biochemical; stronger effect = lower value; activity change, % (test concentration not listed); in the data active = activity change below about -65%; inconclusive = mostly about -30% to -63%
# Target sequence (O00167 whole entry, looked up): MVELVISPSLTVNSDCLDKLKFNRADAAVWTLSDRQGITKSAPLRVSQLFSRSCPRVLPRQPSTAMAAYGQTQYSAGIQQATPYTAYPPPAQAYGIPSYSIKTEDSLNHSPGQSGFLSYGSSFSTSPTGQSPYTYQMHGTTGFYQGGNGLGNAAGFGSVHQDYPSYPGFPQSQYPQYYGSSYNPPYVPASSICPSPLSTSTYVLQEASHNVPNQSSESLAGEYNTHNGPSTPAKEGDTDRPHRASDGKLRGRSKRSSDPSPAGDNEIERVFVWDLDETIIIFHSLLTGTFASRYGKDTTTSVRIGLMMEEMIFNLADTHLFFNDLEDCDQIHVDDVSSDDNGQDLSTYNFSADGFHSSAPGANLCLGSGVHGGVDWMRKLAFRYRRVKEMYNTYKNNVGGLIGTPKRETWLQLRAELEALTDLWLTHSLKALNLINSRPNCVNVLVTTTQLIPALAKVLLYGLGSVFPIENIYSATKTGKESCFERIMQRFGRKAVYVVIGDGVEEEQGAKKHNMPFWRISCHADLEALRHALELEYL
# Target sequence (Q15475 whole entry, looked up): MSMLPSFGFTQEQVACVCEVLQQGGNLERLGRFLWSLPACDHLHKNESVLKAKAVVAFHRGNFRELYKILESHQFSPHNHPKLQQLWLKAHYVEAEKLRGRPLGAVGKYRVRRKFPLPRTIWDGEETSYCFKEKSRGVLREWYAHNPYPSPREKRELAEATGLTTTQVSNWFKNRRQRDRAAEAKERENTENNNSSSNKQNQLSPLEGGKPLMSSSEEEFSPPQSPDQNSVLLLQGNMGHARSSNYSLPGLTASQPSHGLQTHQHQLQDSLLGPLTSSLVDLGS
#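 AlphaScreen with GST-Six1 and His-Eya2 (5X mix: 250 nM and 500 nM), glutathione donor and nickel acceptor beads; buffer 50 mM Tris pH 8.0, 300 mM NaCl, 1 mM TCEP; 1 h at 37 C in the dark.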
# DT40 TDP1 CPT: DT40-hTDP1 cell growth loss with CPT | chicken DT40 Tdp1-/-;hTDP1 cells + 20 nM CPT, ATP luminescence, 48 h | Potency, µM (titrated, usually from 46.2 µM), without a hit: top-dose activity change, negative = growth inhibition, most hits filed as inhibitors | 420,000 compounds, 12% hits | AID 686979; note: potency is the fitted concentration of half-maximal effect; nearly all actives have a fitted effect of over 55% in size
#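 Chicken DT40 Tdp1-/- cells stably complemented with human TDP1 were seeded at 400 cells/well in medium containing 20 nM camptothecin, exposed to pin-transferred compounds, and grown at 37 °C for at least 48 hr. Viability was read as ATP luminescence.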
# TDP1 cell noCPT: qHTS for Inhibitors of human tyrosyl-DNA phosphodiesterase 1 (TDP1): qHTS in cells in absence of CPT. DT40 Tdp1-/- hTDP1 cells, no CPT, ATP luminescence, 48 h. Potency, µM (doses to about 46.2 µM), without a hit: at the highest dose activity change, negative = growth inhibition, hits mostly inhibitors. 420,000 compounds, 15% hits. AID 686978, 2013; note: potency is the fitted concentration of half-maximal effect; nearly all actives have a fitted effect of over 55% in size
#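 Growth of hTDP1-complemented DT40 Tdp1-knockout cells is measured by ATP luminescence after at least 48 hr compound exposure at 37 °C, with DMSO substituting for the 20 nM CPT used in the parallel screen.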
# IL-1B inflam inh: blocks inflammasome-driven IL-1 beta release; activity change, % at 57.5 µM; THP-1 LPS/ATP IL-1B secretion, AlphaLISA, 16 h; stronger effect = lower value; 360,000 compounds, 4.7% hits; in the data active = activity change below about -50%; inconclusive = mostly about -30% to -49%
#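 Secreted IL-1B measured by AlphaLISA bead assay after 16 h compound exposure of THP-1 cells; compounds (final up to 57.5 uM) added 1 h before LPS (250 ng/mL) and ATP (1.25 mM) stimulation; lower signal means less secretion.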
# * = called active by the depositor; i = inactive; u = inconclusive; x = not tested or not shown; [ ] = another dose, or the depositor's remark. Unless noted, calls come from the whole dose curve; as a rule, active = well fitted curve in the direction sought with a large enough effect; inconclusive = small, poorly fitted or top-dose-only effect, or another doubt; inactive = no such curve, though single readings can be large; an effect the other way counts as inactive or inconclusive. % is set by controls: 0 for no effect and ±100 for the full control effect.
SMILES,CtBP-E1A inh,TDP1 block,Six1-Eya2 blk,DT40 TDP1 CPT,TDP1 cell noCPT,IL-1B inflam inh
COc1ccc(NC(=O)COc2ccccc2F)cc1S(=O)(=O)N1CCCCC1,-1,2%,-9,u,u,-5
COc1ccc(NS(=O)(=O)c2cccc(C(=O)Nc3cccc(C(=O)O)c3)c2)cc1,-12,x,-19,-18%,5%,-8
Oc1ccc(CNc2ccc(F)cc2)c2cccnc12,-90*,8%,-90*,2.9µM*,1.6µM*,-3
O=C(COc1ccc(F)cc1)N1c2ccccc2CCc2ccccc21,x,2%,-1,u,18µM*,-19
O=C(NNc1ccc([N+](=O)[O-])cc1[N+](=O)[O-])c1ccco1,u,9%,-28,15µM*,21µM*,-62*
O=C(/C=C/c1c(F)cccc1Cl)N1CCc2ccccc2C1,17,x,6,u,u,-63*
CCCCN(C)C(=O)C1CCCN(c2ncnc3onc(C)c23)C1 (configuration not stated),x,3%,x,5.2µM*,1.8µM*,x
O=C(/C=C/c1ccccc1)Nc1ccc(Br)cn1,0,0%,0,2.3µM*,2.3µM*,0
O=C1C(Cl)=C(NCc2ccco2)C(=O)c2ccccc21,u,x,u,12µM*,8.2µM*,-95*
CC(C)(C)C(=O)Nc1ccccc1-c1nc2ccccc2[nH]c1=O,3,x,-6,11%,-5%,18
COc1ccc(N2C(=O)[C@@H]3C[C@H]2CN3Cc2cccn2-c2ccc(Cl)cn2)c(C)c1,x,x,x,-1%[9.04 µM],u,x
Cn1c(=O)[nH]c(=O)c2c1nc(Br)n2CCCSc1nc2ccccc2o1,0,5%,-5,u,26µM*,32
CC(=O)Oc1cc2c(cc1Cl)C1(CC(c3ccccc3Cl)O2)CC(C)(C)NC(=S)N1 (configuration not stated),-20,2%,-28,3.3µM*,2.6µM*,-24
O=C(COc1cccc(F)c1)Nc1nc(-c2ccccn2)cs1,u,x,-77*,5.2µM*,2.6µM*,90
CCOC(=O)[C@@H](NC(=O)CC[C@H]1O[C@@H](n2cc(C)c(=O)[nH]c2=O)C[C@@H]1O)C(C)C,-1,x,0,5%,-4%,-5
CCOC(=O)c1cc2c(=O)n3ccccc3nc2n(C)c1=NC(=O)c1cc2ccccc2o1,x,0%,x,-24%,-14%,x
O=C(NCCc1c[nH]c2ccccc12)N[C@@H](Cc1ccccc1)C(=O)O,4,x,-3,-12%,-12%,7
NC(=O)c1nsc(C(=O)N(c2ccccc2)C(C(=O)NC2CCCC2)c2ccncc2)c1N (configuration not stated),26,x,0,-19%,-23%,8
O=C(NCc1ccccc1)c1ccc(NC(=O)N2CC3CCCN3c3ccccc32)cc1 (configuration not stated),x,3%,x,u,u,x
COc1cc2c(cc1NS(=O)(=O)c1cccc(C#N)c1)n(C)c(=O)n2C,x,11%,x,21µM*,u,x
CC(C)CCNC(=O)c1ccc2c(c1)N(Cc1ccccc1)C(=O)CS2=O (configuration not stated),-1,2%,3,21µM*,u,-2
